Experimental data: PubChem BioAssay (Tox21)
Results filed as inconclusive are left out. Calls of active or inactive are those of the source. Unless noted, the call rests on the fitted dose curve; in most records, active means well fitted curve in the direction sought with a large enough effect in the repeat runs; inconclusive means weak or mixed curves; inactive means no such curve, though single readings can be large; an effect the other way counts as inactive or inconclusive.

Tests used:
[1] = qHTS assay to identify small molecule antagonists of the thyroid receptor (TR) signaling pathway - cell viability counter screen (AID 743064); further: nearly all actives have a fitted effect of over 50% in size
Outline: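 Counter screen for cytotoxicity: compound plus T3 (1 nM final) on GH3.TRE-Luc cells, 23.5 h at 37 °C, then fluorescence viability readout with CellTiter-Fluor.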

[2] = qHTS assay to identify small molecule antagonists of the thyroid receptor (TR) signaling pathway (AID 743065); further: series mostly up to about 70 µM; nearly all actives have a fitted effect of over 55% in size
Outline: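 GH3.TRE-Luc rat pituitary cells carrying two TR response elements driving luciferase were plated for 4 h, given compound plus 1 nM T3 (final), and incubated 23.5 h at 37 C. ONE-Glo luminescence measured reporter inhibition; CellTiter-Fluor fluorescence tracked cytotoxicity.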

[3] = test system: thyroid hormone receptor (rat, GH3 cells); assay: qHTS assay to identify small molecule agonists of the thyroid receptor (TR) signaling pathway (AID 743066; calls by dose curve)
[4] = target: Estrogen receptor (Homo sapiens) (UniProt P03372); assay: qHTS assay to identify small molecule antagonists of the estrogen receptor alpha (ER-alpha) signaling pathway (AID 743069; active means well fitted curve in the direction sought with a large enough effect in the signal ratio in the repeat runs, not every such curve was filed as active; the % refers to the signal ratio)
Sequence of Estrogen receptor (Homo sapiens) (P03372 whole entry, looked up): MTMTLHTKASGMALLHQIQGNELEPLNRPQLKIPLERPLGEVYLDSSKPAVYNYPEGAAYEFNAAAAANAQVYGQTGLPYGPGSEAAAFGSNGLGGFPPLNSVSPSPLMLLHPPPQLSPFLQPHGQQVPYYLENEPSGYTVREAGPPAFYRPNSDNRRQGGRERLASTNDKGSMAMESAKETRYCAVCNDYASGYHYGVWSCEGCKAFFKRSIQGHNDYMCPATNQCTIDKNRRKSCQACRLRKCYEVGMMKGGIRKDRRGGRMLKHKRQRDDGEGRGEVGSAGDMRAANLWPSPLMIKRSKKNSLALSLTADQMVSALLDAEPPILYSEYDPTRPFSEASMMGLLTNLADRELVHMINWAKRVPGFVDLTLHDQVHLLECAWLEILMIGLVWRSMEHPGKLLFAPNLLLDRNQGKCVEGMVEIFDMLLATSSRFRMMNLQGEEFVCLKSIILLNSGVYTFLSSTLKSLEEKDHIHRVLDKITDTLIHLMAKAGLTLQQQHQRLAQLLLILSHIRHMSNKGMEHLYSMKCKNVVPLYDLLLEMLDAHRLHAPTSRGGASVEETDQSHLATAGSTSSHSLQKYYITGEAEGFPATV
Outline: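 Screening used a UAS-driven beta-lactamase reporter integrated into HEK293 cells expressing ER-alpha, stimulated with 17beta-estradiol alongside test compounds over 18 hr at 37C; signal came from LiveBLAzer B/G FRET fluorescence.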

[5] = qHTS assay to identify small molecule antagonists of the estrogen receptor alpha (ER-alpha) signaling pathway - cell viability counter screen (AID 743074; calls by dose curve; further: nearly all actives have a fitted effect of over 45% in size)
[6] = target: Estrogen receptor (Homo sapiens) (UniProt P03372); assay: qHTS assay to identify small molecule agonists of the estrogen receptor alpha (ER-alpha) signaling pathway (AID 743075; calls by dose curve)
[7] = target: Estrogen receptor (Homo sapiens) (UniProt P03372); assay: qHTS assay to identify small molecule agonists of the estrogen receptor alpha (ER-alpha) signaling pathway using the BG1 cell line (AID 743079); further: nearly all actives have a fitted effect of over 20% in size
[8] = qHTS assay to identify small molecule antagonists of the estrogen receptor alpha (ER-alpha) signaling pathway using the BG1 cell line (AID 743080; calls by dose curve;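 further: BG1 cells stimulated with 17beta-estradiol alongside compound; series mostly up to about 70 µM; nearly all actives have a fitted effect of over 25% in size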)
Outline: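 Readout is ONE-Glo luminescence, taken 30 min at room temperature after reagent addition, preceded by a CellTiter-Fluor viability read; BG1-Luc-4E2 cells had received compound and 17beta-estradiol for 21.5 h at 37 C.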

[9] = qHTS assay to identify small molecule antagonists of the estrogen receptor alpha (ER-alpha) signaling pathway using the BG1 cell line - cell viability counter screen (AID 743081);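 further: compound given together with 17beta-estradiol as the ER stimulus; series mostly up to about 70 µM; nearly all actives have a fitted effect of over 45% in size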
Aromatase (Homo sapiens) = Aromatase (Homo sapiens) (UniProt P11511); assay: qHTS assay to identify aromatase inhibitors (AID 743083); further: series mostly up to about 70 µM; nearly all actives have a fitted effect of over 55% in size
Sequence of Aromatase (Homo sapiens) (P11511 whole entry, looked up): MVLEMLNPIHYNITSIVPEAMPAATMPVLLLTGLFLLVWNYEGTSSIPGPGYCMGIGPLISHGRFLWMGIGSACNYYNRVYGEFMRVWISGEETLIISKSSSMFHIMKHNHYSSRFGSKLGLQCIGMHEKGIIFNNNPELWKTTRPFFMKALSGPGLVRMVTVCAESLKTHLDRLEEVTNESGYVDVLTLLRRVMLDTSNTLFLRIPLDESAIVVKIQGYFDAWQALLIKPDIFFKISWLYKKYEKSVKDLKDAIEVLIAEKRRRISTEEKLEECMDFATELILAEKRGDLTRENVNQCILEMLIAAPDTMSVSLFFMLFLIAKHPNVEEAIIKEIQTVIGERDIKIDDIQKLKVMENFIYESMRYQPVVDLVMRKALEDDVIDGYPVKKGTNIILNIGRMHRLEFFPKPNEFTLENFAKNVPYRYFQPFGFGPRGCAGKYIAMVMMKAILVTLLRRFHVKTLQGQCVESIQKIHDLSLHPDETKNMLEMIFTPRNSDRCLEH

[10] = qHTS assay to identify aromatase inhibitors - cell viability counter screen (AID 743084);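 further: cells stimulated with testosterone during compound exposure; nearly all actives have a fitted effect of over 55% in size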
[11] = target: Aryl hydrocarbon receptor (Homo sapiens) (UniProt P35869); assay: qHTS assay to identify small molecule that activate the aryl hydrocarbon receptor (AhR) signaling pathway (AID 743085);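 further: HG2L7.5c1 human HepG2 liver cells with stably integrated DRE-driven firefly reporter; series mostly up to about 70 µM; nearly all actives have a fitted effect of over 15% in size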
Sequence of Aryl hydrocarbon receptor (Homo sapiens) (P35869 whole entry, looked up): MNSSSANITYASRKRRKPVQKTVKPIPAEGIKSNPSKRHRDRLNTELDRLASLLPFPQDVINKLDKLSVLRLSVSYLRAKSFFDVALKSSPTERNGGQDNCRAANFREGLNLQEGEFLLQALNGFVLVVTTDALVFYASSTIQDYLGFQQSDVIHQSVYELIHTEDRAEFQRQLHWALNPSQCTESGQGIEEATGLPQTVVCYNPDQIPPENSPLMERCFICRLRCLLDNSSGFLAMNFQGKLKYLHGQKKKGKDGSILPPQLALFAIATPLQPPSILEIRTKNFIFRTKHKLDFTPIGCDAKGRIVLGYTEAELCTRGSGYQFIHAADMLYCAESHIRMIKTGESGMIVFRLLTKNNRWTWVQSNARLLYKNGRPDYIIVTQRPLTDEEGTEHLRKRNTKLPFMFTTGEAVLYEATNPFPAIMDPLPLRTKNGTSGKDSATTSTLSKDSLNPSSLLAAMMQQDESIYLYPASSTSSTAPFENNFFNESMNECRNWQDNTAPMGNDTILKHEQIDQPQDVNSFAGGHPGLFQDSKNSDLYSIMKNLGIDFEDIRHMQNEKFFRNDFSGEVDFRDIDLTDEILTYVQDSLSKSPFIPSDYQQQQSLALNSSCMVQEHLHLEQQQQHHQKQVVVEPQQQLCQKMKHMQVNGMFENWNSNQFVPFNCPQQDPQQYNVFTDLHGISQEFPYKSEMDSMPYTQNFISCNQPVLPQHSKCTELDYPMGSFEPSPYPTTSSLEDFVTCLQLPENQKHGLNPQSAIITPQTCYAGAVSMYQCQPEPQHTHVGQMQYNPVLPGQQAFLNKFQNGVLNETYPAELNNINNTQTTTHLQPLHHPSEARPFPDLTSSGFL
Outline: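 Measured in HG2L7.5c1 cells: CellTiter-Fluor signal (30 min incubation, 37C) for viability, then luciferase luminescence (30 min, room temperature). Compound contact time was 24 h at 37C, following a 5 h pre-incubation.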

[12] = qHTS assay to identify small molecule that activate the aryl hydrocarbon receptor (AhR) signaling pathway - cell viability counter screen (AID 743086);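 further: HepG2 liver cells carrying the AhR DRE luciferase reporter; series mostly up to about 70 µM; nearly all actives have a fitted effect of over 45% in size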
Outline: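 HepG2-AhR-luc (HG2L7.5c1) cells, 4000/well, were preincubated 5 h at 37C, exposed to compound in qHTS format for 24 hr at 37C, then given CellTiter-Fluor for 30 min; viability was read as fluorescence in the reporter wells.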

[13] = target: Peroxisome proliferator-activated receptor gamma (Homo sapiens) (UniProt P37231); assay: qHTS assay to identify small molecule agonists of the peroxisome proliferator-activated receptor gamma (PPARg) signaling pathway (AID 743094; active means well fitted activation curve with a large enough effect in the signal ratio in the repeat runs, not every such curve was filed as active; the % refers to the signal ratio)
Sequence of Peroxisome proliferator-activated receptor gamma (Homo sapiens) (P37231 whole entry, looked up): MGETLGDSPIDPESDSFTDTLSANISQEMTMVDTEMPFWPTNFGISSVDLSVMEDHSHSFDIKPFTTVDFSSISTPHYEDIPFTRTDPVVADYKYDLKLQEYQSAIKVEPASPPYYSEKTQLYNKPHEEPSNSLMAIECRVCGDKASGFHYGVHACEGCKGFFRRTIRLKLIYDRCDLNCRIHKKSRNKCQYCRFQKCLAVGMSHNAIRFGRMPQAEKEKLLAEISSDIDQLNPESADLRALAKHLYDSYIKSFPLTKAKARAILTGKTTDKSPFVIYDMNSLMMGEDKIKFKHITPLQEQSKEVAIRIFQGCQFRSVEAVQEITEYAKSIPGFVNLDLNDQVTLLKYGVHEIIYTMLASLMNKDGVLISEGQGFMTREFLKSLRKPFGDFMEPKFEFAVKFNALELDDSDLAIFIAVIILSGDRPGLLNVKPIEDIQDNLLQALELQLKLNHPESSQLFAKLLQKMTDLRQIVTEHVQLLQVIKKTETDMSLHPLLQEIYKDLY
Outline: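 Agonist activity was taken from a beta-lactamase reporter (FRET substrate, 1 h at room temperature) in HEK293H cells carrying a PPARg UAS-bla construct. Compounds in DMSO were incubated 17 h at 37C after a 5 h cell pre-incubation.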

[14] = target: Peroxisome proliferator-activated receptor gamma (Homo sapiens) (UniProt P37231); assay: qHTS assay to identify small molecule antagonists of the peroxisome proliferator-activated receptor gamma (PPARg) signaling pathway (AID 743191; calls by dose curve; further: series mostly up to about 63 µM; nearly all actives have a fitted effect of over 30% in size)
Outline: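 GeneBLAzer PPARg UAS-bla HEK293H cells carrying a UAS-driven beta-lactamase reporter were plated at 3000 cells/well, preincubated 5 h at 37C, then given compound for 17 h at 37C; LiveBLAzer B/G FRET substrate was read after 1 h at room temperature.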

[15] = qHTS assay to identify small molecule antagonists of the peroxisome proliferator-activated receptor gamma (PPARg) signaling pathway - cell viability counter screen (AID 743194); further: nearly all actives have a fitted effect of over 55% in size
Outline: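 PPARg-UAS-bla HEK293H cells were plated, rested 5 h at 37 C, then treated with compounds plus rosiglitazone (50 nM final) for 17 h at 37 C; viability was then read by CellTiter-Glo luminescence after 30 min at room temperature.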

[16] = qHTS assay for small molecule agonists of the antioxidant response element (ARE) signaling pathway (AID 743202; active means well fitted activation curve with a large enough effect in the signal ratio in the repeat runs, not every such curve was filed as active; the % refers to the signal ratio)
Outline: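 Steps: seed ARE-bla HepG2 cells (2,000/well); incubate 5 h at 37 C; add compounds by pin tool; incubate 16 h at 37 C; add FRET substrate; read fluorescence after 2 h at RT.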

[17] = qHTS assay for small molecule agonists of the antioxidant response element (ARE) signaling pathway - cell viability counter screen (AID 743203; calls by dose curve; further: nearly all actives have a fitted effect of over 55% in size)
Outline: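 Viability counter screen: CellTiter-Glo luminescence, read after 30 min at room temperature, in ARE-bla HepG2 wells. Compound exposure lasted 16 h at 37C/5% CO2, following a 5 h pre-incubation of the cells after plating.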

[18] = qHTS assay for small molecule activators of the heat shock response signaling pathway - cell viability counter screen (AID 743209); further: nearly all actives have a fitted effect of over 50% in size
Outline: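 Cytotoxicity counter screen run in the same wells as the heat-shock bla reporter assay: HeLa HSE-bla cells, 5 h compound exposure at 37 C, viability read by CellTiter-Glo luminescence.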

[19] = qHTS assay for small molecule activators of the heat shock response signaling pathway (AID 743210; active means well fitted activation curve with a large enough effect in the signal ratio in the repeat runs, with a control signal flat, not every such curve was filed as active; the % refers to the signal ratio;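 further: HeLa cells with beta-lactamase reporter driven by heat shock elements; series mostly up to about 63 µM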)
Outline: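 Activation of heat shock element-controlled beta-lactamase expression is measured in HeLa cells by LiveBLAzer FRET fluorescence, with compound exposure lasting 5 h at 37 C and substrate loading 2.5 h at room temperature.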
On the % scale 0 is the no-effect control and ±100 the full control effect.

O=C(O)c1cc(C(=O)O)cc(C(=O)O)c1
inactive: Potency [1] | Potency [2] | outcome [3] | Potency [4] | Potency [5] | Potency [6] | Potency [7] | Potency [8] | outcome [9] | outcome (Aromatase (Homo sapiens)) | Potency [10] | Potency [11] | Potency [12] | Potency [13] | Potency [14] | outcome [15] | Potency [16] | outcome [17] | outcome [18] | outcome [19]

C=CC(C)(CCC=C(C)C)OC(=O)CC (stereo unspecified)
inactive: Potency [1] | Potency [2] | outcome [3] | Potency [4] | Potency [5] | Potency [6] | Potency [7] | Potency [8] | outcome [9] | outcome (Aromatase (Homo sapiens)) | Potency [10] | Potency [11] | Potency [12] | Potency [13] | outcome [15] | outcome [17] | outcome [18] | outcome [19]

O=S(=O)(O)c1cc(O)c(O)c(S(=O)(=O)O)c1
inactive: Potency [1] | Potency [2] | outcome [3] | Potency [4] | Potency [5] | Potency [6] | Potency [7] | Potency [8] | outcome [9] | outcome (Aromatase (Homo sapiens)) | Potency [10] | Potency [11] | Potency [12] | Potency [13] | Potency [14] | outcome [15] | outcome [17] | outcome [18] | outcome [19]

CCCC(C)C(=O)OCC (stereo unspecified)
inactive: Potency [1] | Potency [2] | outcome [3] | Potency [4] | Potency [5] | Potency [6] | Potency [7] | Potency [8] | outcome [9] | outcome (Aromatase (Homo sapiens)) | Potency [10] | Potency [11] | Potency [12] | Potency [13] | Potency [14] | outcome [15] | outcome [17] | outcome [18]

CC(C)=CCC/C(C)=C/C#N
inactive: Potency [1] | Potency [2] | outcome [3] | Potency [4] | Potency [5] | Potency [6] | Potency [7] | Potency [8] | outcome [9] | outcome (Aromatase (Homo sapiens)) | Potency [10] | Potency [11] | Potency [12] | Potency [13] | outcome [15] | outcome [17] | outcome [18]

CCOC(=O)COc1cc(-n2ncc(C(F)(F)F)c(C)c2=O)c(F)cc1Cl
inactive: Potency [1] | Potency [2] | outcome [3] | Potency [4] | Potency [5] | Potency [6] | Potency [7] | Potency [8] | outcome [9] | outcome (Aromatase (Homo sapiens)) | Potency [10] | Potency [11] | Potency [12] | Potency [13] | Potency [14] | outcome [15] | Potency [16] | outcome [17] | outcome [18] | outcome [19]

CCCCCCCCCCOc1cc2c(=O)c(C(=O)OCC)c[nH]c2cc1OCC
inactive: Potency [1] | Potency [2] | outcome [3] | Potency [4] | Potency [5] | Potency [6] | Potency [7] | Potency [8] | outcome [9] | outcome (Aromatase (Homo sapiens)) | Potency [10] | Potency [11] | Potency [12] | Potency [13] | activity change, negative = cytotoxicity [15] 22.1% [at 5.95 µM] | activation [16] -0.445% [at 8.36 µM] | viability change, negative = cytotoxic [17] -3.47% [at 8.36 µM] | activity change, negative = cytotoxicity [18] 1.04% [at 5.95 µM] | activation [19] -0.938% [at 5.95 µM]

CCOC(=O)C1=NOC(c2ccccc2)(c2ccccc2)C1
inactive: Potency [1] | Potency [2] | outcome [3] | Potency [4] | Potency [5] | Potency [6] | Potency [7] | Potency [8] | outcome [9] | outcome (Aromatase (Homo sapiens)) | Potency [10] | Potency [11] | Potency [12] | Potency [13] | Potency [14] | outcome [15] | Potency [16] | outcome [17] | outcome [18] | outcome [19]

O=C(CO)[C@@H](O)[C@H](O)[C@H](O)CO
inactive: Potency [1] | Potency [2] | outcome [3] | Potency [4] | Potency [5] | Potency [6] | Potency [7] | Potency [8] | outcome [9] | outcome (Aromatase (Homo sapiens)) | Potency [10] | Potency [11] | Potency [12] | Potency [13] | outcome [15] | Potency [16] | outcome [17] | outcome [19]

CO[Si](C)(OC)c1ccccc1
inactive: Potency [1] | Potency [2] | outcome [3] | Potency [4] | Potency [5] | Potency [6] | Potency [7] | Potency [8] | outcome [9] | outcome (Aromatase (Homo sapiens)) | Potency [10] | Potency [11] | Potency [12] | Potency [13] | Potency [14] | Potency [16] | outcome [17] | outcome [18] | outcome [19]

CCCCOC(=O)CCC(C)=O
inactive: Potency [1] | Potency [2] | outcome [3] | Potency [4] | Potency [5] | Potency [6] | Potency [7] | Potency [8] | outcome [9] | outcome (Aromatase (Homo sapiens)) | Potency [10] | Potency [11] | Potency [12] | Potency [13] | outcome [15] | Potency [16] | outcome [17] | outcome [18]

CCCCCCCC1CCCC1=O (stereo unspecified)
inactive: Potency [1] | Potency [2] | outcome [3] | Potency [4] | Potency [5] | Potency [6] | Potency [7] | Potency [8] | outcome [9] | outcome (Aromatase (Homo sapiens)) | Potency [10] | Potency [11] | Potency [12] | Potency [13] | Potency [14] | Potency [16] | outcome [17] | outcome [18] | outcome [19]

CCOC(=O)COC(=O)c1ccccc1C(=O)OCC
inactive: Potency [1] | Potency [2] | outcome [3] | Potency [4] | Potency [5] | Potency [6] | Potency [7] | Potency [8] | outcome [9] | outcome (Aromatase (Homo sapiens)) | Potency [10] | Potency [11] | Potency [12] | Potency [13] | Potency [14] | Potency [16] | outcome [17] | outcome [18] | outcome [19]

CC1(C)OC[C@@H](COC(=O)CCc2ccc(OC[C@@H](O)CNCCNC(=O)N3CCOCC3)cc2)O1
inactive: Potency [1] | Potency [2] | outcome [3] | Potency [4] | Potency [5] | Potency [6] | Potency [7] | Potency [8] | outcome [9] | outcome (Aromatase (Homo sapiens)) | Potency [10] | Potency [11] | Potency [12] | Potency [13] | Potency [14] | outcome [17] | outcome [18]
